Screening data: PubChem, National Center for Advancing Translational Sciences (NCATS)
IL-1B inflam inh: inflammasome signaling inhibition, IL-1 beta readout | THP-1 LPS/ATP IL-1B secretion, AlphaLISA, 16 h; hits give low values | activity change, % at 57.5 µM | 360,000 tested, 4.7% active | AID 743279; in the data active = activity change below about -50%; inconclusive = mostly about -30% to -49%
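Secreted IL-1B measured by AlphaLISA bead assay after 16 h compound exposure of THP-1 cells; compounds (final up to 57.5 uM) added 1 h before LPS (250 ng/mL) and ATP (1.25 mM) stimulation; lower signal means less secretion.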
HT1080NT lethal: kills 2HG-producing HT-1080-NT fibrosarcoma cells; HT-1080-NT fibrosarcoma viability, CellTiter-Glo ATP luminescence, 48 h; Potency, µM (series often up to 46.1 µM), inactives show at the top dose activity, negative = less viability, actives largely listed as cytotoxic; 360,000 tested, 1.6% active; AID 686970;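 also: NT is the 2HG producing partner of a matched IDH1 knockdown line; potency is read from the fitted curve at half-maximal effect; 0% = DMSO-treated cells and -100% = media-only wells without cells; nearly all actives have a fitted effect of over 55% in size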
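Read-out is CellTiter-Glo luminescence after 10 minutes at room temperature, following 48 hours' compound treatment of HT-1080-NT cells (750 cells/well, RPMI, 5% FBS, 37 degrees C).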
TDP1 cell noCPT: qHTS for Inhibitors of human tyrosyl-DNA phosphodiesterase 1 (TDP1): qHTS in cells in absence of CPT. DT40 Tdp1-/- hTDP1 cells, no CPT, ATP luminescence, 48 h. Potency, µM (top dose mostly 46.2 µM), for the others: at the top dose activity change, negative = growth inhibition, usual class: inhibitors. 420,000 tested, 15% active. AID 686978, 2013; also: potency is read from the fitted curve at half-maximal effect; nearly all actives have a fitted effect of over 55% in size
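Growth kinetics read by CellTiter-Glo luminescence after ≥48 hr at 37 °C. Cells: DT40 Tdp1-/- stably carrying human TDP1, 400 per well, compound exposure in the absence of CPT (DMSO vehicle).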
uPA surface inh: inhibitors of cell surface uPA generation; Potency, µM (series often up to 38.3 µM), without a hit: at the highest dose activity change, negative = inhibition, actives largely listed as inhibitors; cell surface uPA generation assay, qHTS; 330,000 tested, 0.31% active; active = well fitted inhibition curve with a large enough effect; inconclusive = small, poorly fitted or top-dose-only effect; inactive = no such curve, though single readings can be large or run the other way; tested in mouse RAW 264.7 cells; also: potency is read from the fitted curve at half-maximal effect; nearly all actives have a fitted effect of over 55% in size
HT1080 IDH1KD tx: HT-1080 IDH1 knockdown cell toxicity (counter line). 360,000 tested, 2% active. HT-1080 IDH1 knockdown viability, ATP luminescence, 48 h. Potency, µM (series often up to 46.1 µM), inactives show top-dose activity, negative = toxicity, actives largely listed as cytotoxic;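 also: potency is read from the fitted curve at half-maximal effect; 0% = DMSO wells and -100% = cell-free medium wells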
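CellTiter-Glo luminescence after 48 h compound exposure at 37 degrees C of IDH1-knockdown HT-1080 cells in 5% FBS RPMI. %Activity scaled between DMSO wells and cell-free media wells, with curves fitted and assigned curve classes.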
DT40 TDP1 CPT: DT40-hTDP1 cell growth loss with CPT | chicken DT40 Tdp1-/-;hTDP1 cells + 20 nM CPT, ATP luminescence, 48 h | Potency, µM (highest dose often 46.2 µM), for inactives: top-dose activity change, negative = growth inhibition, usual class: inhibitors | 420,000 tested, 12% active | AID 686979; also: potency is read from the fitted curve at half-maximal effect; nearly all actives have a fitted effect of over 55% in size
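Cell growth measured by CellTiter-Glo luminescence after a minimum 48 h, 37 C compound exposure with 20 nM CPT in Tdp1-knockout DT40 cells stably expressing hTDP1, seeded 400/well; qHTS titration format.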
* marks the source's active call; other numbers are inactive results; ? = inconclusive; . = no result given; [ ] = dose if it differs, or a comment. A selection: hits, their analogues and other compounds. The true share with any hit is near 19%. Unless noted, calls follow the shape of the dose curve; as a rule, active = well fitted curve in the direction sought with a large enough effect; inconclusive = small, poorly fitted or top-dose-only effect, or another doubt; inactive = no such curve, though single readings can be large; an effect the other way counts as inactive or inconclusive. Unless noted, % is scaled to controls: 0 for no effect and ±100 for the full control effect.

SMILES | IL-1B inflam inh | HT1080NT lethal | TDP1 cell noCPT | uPA surface inh | HT1080 IDH1KD tx | DT40 TDP1 CPT
CCOC(=O)c1sc(N=NC2=C(O)CC(C)(C)CC2=O)c(C(=O)OCC)c1C | 2 | 12% | 15µM* | -2% | 24% | ?
CCOc1ccc(CNc2nc3nc(C)c(Cc4ccccc4)c(=O)n3[nH]2)cc1 | . | . | -20% | . | . | -19%
O=C(Nc1cc(Cl)cc(Cl)c1)c1ccc(F)c(S(=O)(=O)N2CCCCCC2)c1 | . | . | 10µM* | . | . | 5.2µM*
CS(=O)(=O)c1ccc(NC(=O)c2ccc3c(c2)S(=O)(=O)N=C2CCCCCN23)cc1 | 5 | -8% | 7% | -1% | -6% | -11%
O=C(NCCC1=CCCCC1)C1CCCN(S(=O)(=O)c2ccc(F)cc2)C1 (configuration not stated) | 10 | -1% | 21µM* | 2% | 0% | 12µM*
CC(C)n1c(SCC(=O)Nc2nc3ccccc3s2)nc2c1c(=O)n(C)c(=O)n2C | -52* | -3% | 21µM* | 2% | -12% | 16µM*
CCOc1ccc(OCCC(=O)OCC(=O)NCc2ccccc2)cc1 | 2 | -5% | 6% | 7% | -2% | 3%
Cc1ccc(NC(=O)C2CCN(c3nnc(C)c4c(C)n(-c5ccccc5)nc34)CC2)c(Cl)c1 | . | . | ? | . | . | 13µM*
COc1ccc(C(=O)Nn2c(C)nc3ccccc3c2=O)cc1[N+](=O)[O-] | -8 | -1% | -2% | 8% | 5% | 7%
CCOc1ccc(NC(=O)CN(C)C(=O)c2ccc(N3CCCCC3)c([N+](=O)[O-])c2)cc1OCC | -12 | 4% | ? | 0% | 2% | ?
CCOC(=O)Cc1csc(N/N=C/c2ccc(C(F)(F)F)cc2)n1 | 6 | 8% | -7% | -5% | 8% | 9%
CC(C)NC1=C(Cl)C(=O)c2ccccc2C1=O | -3 | ? | ? | ? | 7.1µM* | 18µM*
Cc1ccc(C)n1-c1cccc(C(=O)Nc2ccccc2)c1 | 0 | -9% | 15µM* | -23% | -2% | ?
Cc1ccc(S(=O)(=O)NNC(=O)C(=O)NNc2ccccn2)cc1 | 12 | -11% | ? | -9% | -30% | ?
CN(C(=O)CSc1nnc(COc2ccccc2)o1)c1ccccc1 | . | . | -14% | . | . | -17%
COc1ccc(NC(=O)c2ccc(-c3ccc([N+](=O)[O-])cc3)o2)cc1OC | -76* | 3% | 16µM* | -7% | 2% | 13µM*
COc1ccc(NC(C)=O)cc1NC(=O)c1ccc2ccccc2c1 | 16 | -9% | -12% | -7% | -3% | -8%
CC(=O)COc1ccc2c(-c3cccc([N+](=O)[O-])c3)cc(=O)oc2c1 | -15 | 0% | 23µM* | 34% | 0% | ?
O=c1[nH]c(C2CCN(S(=O)(=O)Cc3ccccc3)CC2)nc2c1nnn2Cc1cccc(Cl)c1 | -12 | ? | 18µM* | -4% | ? | 16µM*
COc1ccc(C2C(C#N)C(C#N)N3CCCN23)cc1 (configuration not stated) | -8 | 1% | -14% | -6% | -1% | -11%
Cc1ccc(S(=O)(=O)N2CCC(=O)N([C@H](COCc3cccc(Cl)c3)C(C)C)CC2)cc1 | 11 | -3% | 16µM* | . | 6% | 21µM*
C[C@H]1CN=C(N(C)C)N1CCCC1CCCC1 | ? | -2% | 12µM* | -29% | -1% | 16µM*
O=C(COc1ccc(Cl)cc1Br)Nc1ccncc1 | ? | -14% | 10µM* | -2% | -17% | ?
COc1ccc(/C=C/C(=O)OCC(=O)NC2CCCC2)c(OC)c1 | 0 | 7% | ? | 18% | 3% | -28%
Cc1ncc2c(c1CNS(=O)(=O)N(C)C)CCN(C(=O)c1c(F)cccc1F)C2 | . | . | -10% | . | . | 6%[9.04 µM]
CSc1ncccc1C(=O)NCC1Cc2cc(F)cc(-c3cncnc3)c2O1 (configuration not stated) | . | . | -8% | . | . | 7%
